Screening results as filed in PubChem BioAssay.
TCR act = activates T cell receptor signaling. primary human leukocytes, anti-CD3, IL-2 HTRF, 48 h. Potency, µM (doses to about 9.22 µM), usual class: activators. 330,000 tested, under 10 active
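IL-2 produced over 48 hr by a-CD3 bead-stimulated primary human leukocytes exposed to compounds was detected with a homogeneous time-resolved FRET immunoassay, 665nm acceptor signal after 320nm excitation.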
ClpP mod = qHTS Assay for Activators of ClpP; ATP-dependent Clp protease proteolytic subunit (Bacillus subtilis (strain 168)), P80244; purified B. subtilis ClpP, FRET peptide cleavage, 20 min; Potency, µM (top dose mostly 57.5 µM); hit rate 1.9% among 340,000; active means well fitted falling curve with a large enough effect; inconclusive means small, poorly fitted or top-dose-only effect; inactive means no such curve, though single readings can be large or run the other way; further: the source files actives as falling curves though it sought activators and does not explain the sign; nearly all actives have a fitted effect of over 65% in size
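Buffer: 100 mM Tris/HCl pH8, 100 mM KCl, 0.05% low protease BSA, 2.5% glycerol, 0.01% Tween-20. ClpP 10 microg/mL final; 20 min RT; delta FRET normalized to ADEP and DMSO controls.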
Sfp inh = blocks B. subtilis Sfp PPTase activity; Biochemical Sfp PPTase activity, qHTS; Potency, µM, actives largely listed as inhibitors; hit rate 3.5% among 310,000; AID 1490;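 further: the enzyme is Sfp with the accession as filed and its product quenches rhodamine fluorescence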
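Compounds were incubated with enzyme (final 15 nM) for 15 min at room temperature before substrate addition started the reaction. Fluorescence at 525 nm excitation, 598 nm emission was recorded immediately and after 30 minutes.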
uPA generation = inhibitors of cell surface uPA generation; AID 540303; cell surface uPA generation assay, qHTS; hit rate 0.31% among 330,000; Potency, µM (doses to about 38.3 µM), actives largely listed as inhibitors; active means well fitted inhibition curve with a large enough effect; inconclusive means small, poorly fitted or top-dose-only effect; inactive means no such curve, though single readings can be large or run the other way; tested in mouse RAW 264.7 cells; further: nearly all actives have a fitted effect of over 55% in size
Sfp PPTase conf = confirmation of Bacillus subtilis Sfp PPTase inhibitors; AID 2701; Potency, µM (highest dose often 114 µM), usual class: inhibitors; shares compounds with Sfp inh; Sfp PPTase enzymatic assay, qHTS titration; hit rate 79% among 380
Sfp PPTase gel = Inhibits B. subtilis Sfp phosphopantetheinylation; shares compounds with Sfp inh; purified Sfp, gel-based phosphopantetheinylation read-out; Potency, µM, most hits filed as inhibitors; hit rate 20% among 210;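 active means potency below 100 µM; inconclusive means dose-dependent response but potency above 100 µM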;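 further: potency is an IC50 for inhibitors of Sfp transfer activity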
A number is an active result; 0 = inactive; ? = inconclusive; - = no result shown; ! = not active in a repeat. Shown are actives, neighbours in structure and some others; about 4.2% of the full set was active somewhere. Unless noted, the call rests on the fitted dose curve; in most records, active means well fitted curve in the direction sought with a large enough effect; inconclusive means small, poorly fitted or top-dose-only effect, or another doubt; inactive means no such curve, though single readings can be large; an effect the other way counts as inactive or inconclusive.

SMILES | TCR act | ClpP mod | Sfp inh | uPA generation | Sfp PPTase conf | others
CCOc1ccccc1NC(=O)CSc1nnc(CC)c(CC)n1 | - | 0 | - | - | -
CC(=O)O[C@@]12CO[C@@H]1C[C@H](O)[C@@]1(C)C(=O)[C@H](O)C3=C(C)[C@@H](OC(=O)C(O)[C@@H](NC(=O)OC(C)(C)C)c4ccccc4)C[C@@](O)([C@@H](OC(=O)c4ccccc4)[C@H]21)C3(C)C (stereo partly drawn) | - | 0 | 6.31µM | - | 14.8µM | Sfp PPTase gel=0
COC(=O)c1[nH]c2ccccc2c1NC(=O)Oc1ccccc1 | 0 | 28.2µM | 11.2µM | 0 | ?
CC(C)[N+]1(C)[C@@H]2CC[C@H]1CC(OC(=O)[C@@H](CO)c1ccccc1)C2 (stereo partly drawn) | - | - | 0 | - | -
Cc1ccc(-c2c(NC(=O)C(C)C)n(C)c3ccccc3c2=O)cc1 | 0 | 0 | 0 | 0 | -
CCOC(=O)Cc1nnc(NC(=O)c2ncn[nH]2)s1 | 0 | 0 | 14µM | 0 | 0 | Sfp PPTase gel=0
Oc1cc2c(cc1O)[C@H]1c3ccc(O)c(O)c3OC[C@@]1(O)C2 | 0 | - | 4µM | 0 | 8.3µM | Sfp PPTase gel=2.1µM
Nc1c(C(=O)Nc2ccccc2)sc2nc(-c3cccnc3)ccc12 | - | - | 7.94µM | - | 29.6µM | Sfp PPTase gel=?
CCOC(=O)c1c(NC(=O)c2ccccc2)sc2c1CCc1ccccc1-2 | 0 | - | 1.3µM | 0 | 13µM
CC(=O)OCC1OC(C#Cc2ccc(C)cc2C)C=CC1OC(C)=O (stereo not drawn) | - | - | 0 | - | -
N[C@@H](C(=O)N[C@@H]1C(=O)N2C(C(=O)O)=C(Cl)CS[C@H]12)c1ccccc1 | 0 | 0 | 50µM | 0 | 74µM | Sfp PPTase gel=56µM
COC(=O)c1cc(=O)c(O)c2c(O)c(O)ccc2c1 | - | - | 31.6µM | - | 9.37µM | Sfp PPTase gel=0
CCN1CCN(C(=S)c2ccc(Cl)cc2)CC1 | 0 | 0 | 2.24µM | 0 | 13.2µM | Sfp PPTase gel=0
Cc1ccc(-c2nc3c(c(=O)[nH]c(=O)n3Cc3ccccc3)n2C)s1 | - | - | 0 | - | -
CCN1CCN(CC(=O)N2N=C(c3cccs3)CC2c2ccc(C)cc2)C(=O)C1=O (stereo not drawn) | - | 0 | 0 | 0 | -
Cc1ccc(Nc2nc3ccccc3s2)c(C)c1 | 0 | 0 | 0 | 0 | -
O=C(Nc1ccccn1)c1sc2cc([N+](=O)[O-])ccc2c1Cl | - | 0 | 6.3µM | 0 | 3.7µM
CCn1c(SCC(=O)NC2CCCCC2)nc2ccccc2c1=O | 0 | 0 | 0 | 0 | -
CCCCn1c(N)c(N(CCC(C)C)C(=O)CCCc2nc3ccccc3s2)c(=O)[nH]c1=O | 0 | 0 | 0 | 0 | -
COC(=O)c1c(NC(=O)c2ccc(C)o2)sc2c1CCCCC2 | 0 | 32µM | 14µM | 0 | 37µM | Sfp PPTase gel=0
Cc1cc(C)nc(N/C=C(\C#N)C(=O)c2cccc(CSc3ccccc3)c2)n1 | - | 0 | - | - | -
FC(F)(F)c1cccc(N2CCN(c3ncnc4c3nc3n4CCCC3)CC2)c1 | - | 0 | - | - | -
C=C(C)CSc1nc2sc3c(c2c(=O)n1-c1ccccc1)CC(C(C)C)OC3 (stereo not drawn) | - | 0 | - | - | -
COC(=O)C(CC(=O)c1ccc(Br)cc1)n1ccnc1 (stereo not drawn) | - | 0 | 1.58µM | - | 8.35µM
CNc1oc(-c2ccccc2Cl)nc1C#N | 0 | ? | 0 | 0 | -
SMILES | TCR act | ClpP mod | Sfp inh | uPA generation | Sfp PPTase conf | others
CC(C)c1ccc(Cn2ccc3c4c(N)nc(NC5CC5)nc4ccc32)cc1 | - | - | 5µM | - | 13µM | Sfp PPTase gel=?
COc1ccc(/C=N/c2c(-c3ccc(OC)cc3)nc3n2CCS3)cc1 | 0 | 0 | 0 | 0 | -
CCCn1c(C)nc2cc(Cl)c(N3CCN(c4nc(-c5ccc(C)cc5)cs4)CC3)cc21 | 0 | 0 | 0 | 0 | -
CN1CCC(=C2c3ccccc3C=Cc3ccccc32)CC1 | 0 | 0 | 45µM! | 0 | 83µM | Sfp PPTase gel=0
Cc1nn(-c2ccccc2)c2nc(-c3ccco3)cc(C(=O)O)c12 | 0 | 0 | 12.6µM | 0 | 21µM | Sfp PPTase gel=?
Cc1ccc(Nc2nc(-c3sc(NC(=O)c4ccco4)nc3C)cs2)cc1 | 0 | 0 | 16µM | 0 | 53µM | Sfp PPTase gel=?
Cc1csc2nc3cc(C(N)=O)ccc3c(=O)n12 | 0 | 0 | 0 | 0 | -
COc1cc(NC(=O)Cn2c(-c3ccccc3)cc(C(C)=O)c2C)cc(OC)c1 | - | 0 | - | - | -
Cc1cccc(C(=O)NCC(c2ccco2)S(=O)(=O)c2cccs2)c1 (stereo not drawn) | - | 0 | - | - | -
S=C(Nc1ccccn1)c1ccccn1 | 0 | 0 | 2.82µM | 0 | 52.7µM
Cc1ccc(-n2nc3c(=O)n(C(C)C(=O)NCc4ccc(OC(C)C)cc4)nc(C)c3c2C)cc1 (stereo not drawn) | - | 0 | - | - | -
O=C(CSc1nc2scc(-c3ccco3)c2c(=O)n1-c1ccccc1)NCC1CCCO1 (stereo not drawn) | 0 | 0 | 1.3µM | 0 | 42µM
CC1=C(C(N)=O)N2C(=O)[C@@H](NC(=O)Cc3ccccc3)C2SC1 (stereo partly drawn) | - | - | 25.1µM | - | 4.49µM | Sfp PPTase gel=0.92µM
Nc1c(C(=O)Nc2ccc3c(c2)OCCO3)nnn1Cc1cccc(Cl)c1 | 0 | - | - | 0 | -
CCOC(=O)c1c(NC(=O)c2ccccc2Cl)sc2c1CCc1ccccc1-2 | 0 | - | 11µM | 0 | 9.4µM
Cc1ccc(-c2cc(C(=O)O)c3cc(Br)ccc3n2)o1 | 0 | ? | 3.16µM | 0 | 3.73µM | Sfp PPTase gel=0
COCCn1c(C)cc(C(=O)CSc2cc(C)c3ccc(OC)cc3n2)c1C | 0 | ? | 0 | 0 | -
CCOC(=O)c1cn(CC)c2cc(N3CCCCC3)c(F)cc2c1=O | 0 | 0 | - | 0 | -
CC1CCN(c2oc(/C=C/c3ccc(F)cc3)nc2C#N)CC1 | - | 0 | - | - | -
COc1ccccc1CC(Cc1nc2ccccc2[nH]1)c1nc2ccccc2[nH]1 (stereo not drawn) | 0 | - | 5µM | 0 | 17µM
COc1ccc(Nc2nc3[nH]c(=O)cc(O)c3s2)cc1 | 0 | - | 3.98µM | 0 | 18.7µM | Sfp PPTase gel=0
COc1ccccc1NC(=O)CS(=O)(=O)c1cn(CC(=O)N2CCCC2)c2ccccc12 | 0 | 0 | 0 | 0 | -
COCc1cc(C)nc2sc3c(c12)NC(c1ccc(O)cc1)N(c1ccc(C)cc1)C3=O (stereo not drawn) | - | 0 | - | - | -
NC(=O)CSc1nc2scc(-c3ccco3)c2c(=O)n1-c1ccccc1 | 0 | 0 | 6.3µM | 0 | 15µM
CC1=CSC2=NC(=O)/C(=C\c3cccn3-c3ccc([N+](=O)[O-])cc3)C(=N)N12 | 0 | 0 | 1µM | 0 | 37µM | Sfp PPTase gel=0
SMILES | TCR act | ClpP mod | Sfp inh | uPA generation | Sfp PPTase conf | others
CCOC(=O)c1sc(=S)n(CC)c1N | 0 | 0 | 0 | 0 | -
COC(=O)Oc1nsnc1N1CCOCC1 | 0 | 0 | 13µM | 0 | 11µM
O[C@@H]1CCN2Cc3ccccc3N=C12 | - | - | 2.82µM | - | 2.1µM | Sfp PPTase gel=0.69µM
c1ccc(C[n+]2c(-c3ccccc3)csc2Nc2ccccc2)cc1 | 0 | ? | 0 | 0 | -
S=c1[nH]nc(-c2cc3c(s2)-c2ccccc2CC3)o1 | 0 | 0 | ? | 0 | -
COC(=O)c1ccc(-c2nc(O)c(C)s2)cc1 | 0 | - | 14µM | 0 | 47µM
CC(=O)c1cccc(-c2ccnc3c2CC(C(=O)Nc2ccc(C(C)C)cc2)O3)c1 (stereo not drawn) | - | 0 | - | - | -
CCN1CCc2nc(N)sc2C1 | - | 0 | 11.2µM | 0 | 11.8µM | Sfp PPTase gel=?
